Reference: PubChem BioAssay (NCATS)
Records with an inconclusive call do not appear. A number with no mark means an inactive call. Activity calls are given as the source filed them. Calls follow the shape of the dose curve; as a rule, active = well fitted inhibition curve with a large enough effect; inconclusive = small, poorly fitted or top-dose-only effect; inactive = flat fitted curve, though single readings scatter.

Assays:
[1] = tested on: CRL-7250; test: Cytotoxic Profiling of Annotated Libraries Using Quantitative High-Throughput Screening (AID 1296008); details: Five cell lines viability, CellTiter-Glo ATP luminescence, 48-72 h; max response: active compounds read low; also: potency is read from the fitted curve at half-maximal effect; as to max response: % is scaled to controls: 0 for no effect and ±100 for the full control effect
In short: (§1)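 Cytotoxicity was measured as CellTiter-Glo ATP luminescence, read after 10 min at room temperature. Compound treatment of the cells lasted 48 or 72 hr at 37 degrees Celsius in a qHTS format.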

[2] = tested on: HEK293; test: as above; details: Five cell lines viability, CellTiter-Glo ATP luminescence, 48-72 h; max response: active compounds read low
In short: as §1

[3] = tested on: HaCat; test: as above; details: Five cell lines viability, CellTiter-Glo ATP luminescence, 48-72 h; max response: active compounds read low
In short: as §1

[4] = tested on: KB-3-1; test: as above; details: Five cell lines viability, CellTiter-Glo ATP luminescence, 48-72 h; max response: active compounds read low
In short: as §1

[5] = tested on: NIH3T3; test: as above; details: Five cell lines viability, CellTiter-Glo ATP luminescence, 48-72 h; max response: active compounds read low
In short: as §1

[6] = tested on: HACAT; test: qHTS assay to identify novel small-molecules to repurpose for Merkel cell carcinoma treatment (AID 1296009); details: MCC and control cell lines, CellTiter-Glo viability, 72 h; at 44.8 µM (top of the series) unless noted
In short: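 After compound transfer in DMSO, plates were kept 72 hr at 37 degree celsius. Luminescent ATP signal from CellTiter-Glo served as viability measure, normalized against DMSO and no-cell controls.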
Also: nearly all actives have a fitted effect of over 60% in size.

Row | Compound | outcome [1] | max response [2] [%] | outcome [3] | outcome [4] | max response [5] [%] | outcome [6] | max response [1] [%] | max response [4] [%] | outcome [5] | Potency [2]
1 | CC1CC(=O)C2=C(O1)OC1(C)CCC3C(C)(C)C4OC4C(=O)C3(C)C1C2 (stereo not given) | inactive | 1.32 | inactive | inactive | -0.441 | inactive | – | – | – | –
2 | C[C@@H]1O[C@@H](O[C@H]2[C@H](OC(=O)[C@]34CCC(C)(C)C[C@H]3C3=CCC5[C@@]6(C)CC[C@H](O[C@@H]7O[C@H](CO[C@@H]8OC[C@H](O)[C@H](O)[C@H]8O[C@@H]8OC[C@@H](O)[C@H](O)[C@H]8O)[C@@H](O)[C@H](O)[C@H]7O)C(C)(C)C6CC[C@@]5(C)[C@]3(C)C[C@H]4O)O[C@H](CO)[C@@H](O)[C@@H]2O)[C@H](O[C@@H]2O[C@H](CO)[C@@H](O)[C@H](O)[C@H]2O)[C@H](O)[C@H]1O[C@@H]1OC[C@@H](O)[C@H](O[C@@H]2OC[C@@H](O)[C@H](O)[C@H]2O)[C@H]1O (stereo not given in full) | – | 5 | inactive | – | -3.82 | inactive [at 4.96 µM] | 0.998 | -0.626 | – | –
3 | C/C=C(/C)C(=O)O[C@H]1C[C@]2(C)O[C@@H]2[C@@H](OC(C)=O)[C@@]2(C)CC[C@@](O)(C(C)C)[C@H]12 | inactive | -3.47 | inactive | – | -1.87 | inactive | – | -1.06 | – | –
4 | Cc1oc(S(=O)(=O)N2CCCCC2)cc1NC(=O)Nc1ccccc1 | inactive | -1.71 | inactive | inactive | -1.71 | inactive | – | – | – | –
5 | COC(=O)C1C(c2ccc(O)cc2)C(C(=O)O)C1c1ccc(O)cc1 (stereo not given) | – | -2.14 | inactive | – | -3.05 | inactive | -7.64 | 7.92 | – | –
6 | C=C1CC[C@@H]2C(C)(C)CCC[C@@]2(C)[C@@H]1CC/C(=C/C(=O)OC)COC(C)=O | – | -16.3 | inactive | – | – | inactive | -1.64 | -9.17 | inactive | –
7 | CC1(C(=O)O)CC[C@]2(C(=O)OC3OC(CO)C(O)C(O)C3O)CC[C@]3(C)C(=CCC4[C@@]5(C)CC[C@H](OC6OCC(O)C(O)C6OC6OC(CO)C(O)C(O)C6O)C(C)(C)C5CC[C@]43C)C2C1 (stereo not given in full) | – | -7.14 | inactive | inactive | 0.38 | inactive [at 9.27 µM] | 0.0336 | – | – | –
8 | COC(=O)C1=CO[C@@H](O[C@@H]2O[C@H](CO)[C@@H](O)[C@H](O)[C@H]2O)C2C1CC(O)C2C (stereo not given in full) | – | 0.336 | inactive | inactive | -5.32 | inactive | -13.7 | – | – | –
9 | CC(=O)OC/C(=C/C(=O)O)CC[C@@H]1C(C)=CC(=O)[C@@H]2C(C)(C)CCC[C@@]12C | inactive | -0.879 | inactive | – | – | inactive | – | -6.11 | inactive | –
10 | N#Cc1cccc(-c2nc(-c3cccnc3)no2)c1 | – | -8.6 | inactive | inactive | – | inactive [at 17.4 µM] | -3.07 | – | inactive | –
11 | O=C(c1c2ccccc2cc2ccccc12)N1CCC(N2CCC[C@@H](C(=O)N3CCOCC3)C2)CC1 | – | -10.6 | inactive | inactive | -3.13 | inactive | 2.01 | – | – | –
12 | O=C(N[C@@H]1CC[C@@H](c2cccc(F)c2F)CN(CC(F)(F)F)C1=O)N1CCC(n2c(=O)[nH]c3ncccc32)CC1 | – | – | inactive | inactive | -12.6 | inactive | -4.99 | – | – | 16.4 µM (active)
13 | C=C1C2(C)CC3C4(C)OC(C5OC56C4=CC(=O)OC6(C)C)C3(C)C13C(=O)OC(C)C3(O)C2=O (stereo not given) | – | -4.51 | inactive | – | 2.35 | inactive [at 17.4 µM] | -6.5 | 7.16 | – | –
14 | CC(=O)O[C@@H]1C(O)C[C@@]2(C)C(CC[C@@H](C)C23Cc2c(O)cc4c(c2O3)CNC4=O)C1(C)C (stereo not given in full) | – | 1.81 | inactive | – | -7.87 | inactive [at 17.4 µM] | 0.238 | -3.56 | – | –
15 | COC(=O)C1=CO[C@@H](O[C@@H]2O[C@H](CO)[C@@H](O)[C@H](O)[C@H]2O)[C@@H]2C(CO)=CC[C@H]12 | – | -17.4 | inactive | inactive | -0.343 | inactive | 3.17 | – | – | –
16 | COC(=O)C1=C[C@@H](O)[C@@H](O)[C@H](O[C@@H]2O[C@H](CO)[C@@H](O)[C@H](O)[C@H]2OC(=O)/C=C/c2ccccc2)C1 | – | -6.26 | inactive | – | -1.73 | inactive [at 17.4 µM] | -2.62 | -5.3 | – | –
17 | C[C@H]1CC[C@@]2(OC1)O[C@H]1CC3C4CC[C@H]5C[C@@H](O)CC[C@]5(C)C4CC(=O)[C@]3(C)[C@H]1[C@@H]2C (stereo not given in full) | – | -2.47 | inactive | inactive | 3.42 | inactive [at 17.4 µM] | 2.1 | – | – | –
18 | C=CC(C)(O)CC/C=C(\C)C(=O)O[C@@H]1[C@@H](O)[C@H](OC(C)(C=C)CC/C=C(\C)C(=O)O[C@@H]2O[C@H](CO)[C@@H](O)[C@H](O)[C@H]2O)O[C@H](CO)[C@H]1OC(=O)/C(C)=C/CCC(C)(O)C=C (stereo not given in full) | – | -3.95 | inactive | inactive | 1.18 | inactive [at 9.27 µM] | 1.38 | – | – | –

Row | Compound | outcome [1] | max response [2] [%] | outcome [3] | outcome [4] | max response [5] [%] | outcome [6] | max response [1] [%] | max response [4] [%] | outcome [5] | Potency [2]
19 | CC(=O)O[C@H]1C[C@@H](O)C(C)(C)C2C[C@@H](OC(C)=O)[C@@]3(C)C4=CCC(C(CO)CC(O)C5OC5(C)C)[C@]4(C)CCC3[C@]21C (stereo not given in full) | inactive | -1 | inactive | inactive | -1.52 | inactive [at 17.4 µM] | – | – | – | –
20 | COC(=O)C1=CO[C@@H](O[C@@H]2O[C@H](CO)[C@@H](O)[C@H](O)[C@H]2O)[C@H]2[C@@H]1C=C[C@]21C=C([C@H](C)OC(=O)/C=C/c2ccc(O[C@@H]3O[C@H](CO)[C@@H](O)[C@H](O)[C@H]3O)cc2)C(=O)O1 | – | 4.82 | inactive | – | – | inactive [at 17.4 µM] | -2.8 | 9.99 | inactive | –
21 | COc1ccc(OC2OC(CO[C@@H]3O[C@@H](C)[C@H](O)[C@@H](O)[C@H]3O)C(O)C(O)C2O)cc1OC (stereo not given in full) | – | -0.0887 | inactive | – | – | inactive [at 17.4 µM] | 3.33 | 5.53 | inactive | –
22 | COC1OC(O)C2(CCC3(O2)C(C)CC2OC(=O)C4(C)CCCC3(C)C24)C1O (stereo not given) | inactive | -1.02 | inactive | – | 1.38 | inactive | – | -1.51 | – | –
23 | O=C(O)c1ccc(NC(=O)[C@H](CC2CCCC2)n2cnc(C(F)(F)F)c2)nc1 | – | -11 | inactive | inactive | – | inactive | -11.6 | – | inactive | –
24 | CC1=C2CC(C)(C)CC2C(O)C2=C(C1)C(=O)OC2O (stereo not given) | inactive | 4.01 | inactive | inactive | -6.57 | inactive | – | – | – | –
25 | CC1C(=O)OCC2=CC[N+]3([O-])CCC(OC(=O)C(C)(O)C1(C)O)C23 (stereo not given) | – | 3.51 | inactive | – | – | inactive | 2.6 | 7.03 | inactive | –
26 | C=CC(C)(C)C12Nc3c(ccc4c3OC(C)(C)C=C4)C1(O)CC1C(=O)N3CCCC3C(=O)N12 (stereo not given) | – | -7.42 | inactive | inactive | – | inactive [at 17.4 µM] | 0.0002 | – | inactive | –
27 | COc1cc(C2Oc3c(OC)cc(/C=C/C(=O)OC4CC(O)(C(=O)O)CC(O)C4O)cc3C2CO)ccc1O (stereo not given) | – | 1.22 | inactive | – | – | inactive [at 17.4 µM] | -7.61 | 9.01 | inactive | –
28 | C=C1C(=O)O[C@@H]2CC(C)=C([C@@H](C)CCCOC(C)=O)[C@@H](O)[C@H]12 | – | 1.32 | inactive | – | – | inactive | 0.455 | 6.41 | inactive | –
29 | CCCSc1nc(NC2CC2c2ccc(F)c(F)c2)c2nnn(C3CC(OCCO)C(O)C3O)c2n1 (stereo not given) | inactive | – | inactive | – | -3.04 | inactive | – | -19.7 | – | 18.4 µM (active)
30 | C[C@]1(OC(=O)/C=C/c2ccccc2)C[C@@H](O)[C@]2(O)C=CO[C@@H](O[C@@H]3O[C@H](CO)[C@@H](O)[C@H](O)[C@H]3O)[C@@H]21 | – | 3.08 | inactive | – | – | inactive [at 17.4 µM] | -4.65 | 8.76 | inactive | –
31 | Cc1ccc(COC(=O)N2CC[C@@H](CNc3ncccn3)[C@@H](F)C2)cc1 | – | -31.7 | inactive | – | -18.5 | inactive | -0.943 | -17.2 | – | –
32 | COc1cc(C(CO)C(OC2OC(CO)C(O)C(O)C2O)c2ccc(O)c(OC)c2)ccc1O (stereo not given) | inactive | -2.64 | inactive | – | – | inactive [at 17.4 µM] | – | 3.11 | inactive | –
33 | CCCc1[nH]nc2c1C(c1cc(Cl)cc(Cl)c1O)C(C#N)=C(N)O2 (stereo not given) | – | -17.1 | inactive | inactive | – | inactive | -0.63 | – | inactive | –
34 | CC1CCC2(NC1)OC1C(O)C3C4CCC5CC(O[C@@H]6O[C@H](CO)[C@@H](O)[C@H](O)[C@H]6O[C@@H]6O[C@@H](C)[C@H](O)[C@@H](O)[C@H]6O)CCC5(C)C4CCC3(C)C1C2C (stereo not given in full) | – | 2.08 | inactive | – | – | inactive [at 17.4 µM] | -4.87 | -0.386 | inactive | –
35 | O=C(O)CC(CCc1ccccc1)OC1OC(CO)C(O)C(O)C1O (stereo not given) | – | -5.21 | inactive | inactive | – | inactive | -6.12 | – | inactive | –
